Several values for one entry are separate records, joined by “and”; a condition that tells them apart may be missing. Equal values may be shown once. Activity calls are given as the source filed them.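 The calls were made as follows: active = fitted half-maximal concentration AC50 at or below ten times the highest valid tested dose, with signal falling as DNA is displaced (actives reach about 34 µM in these data); inconclusive = flat fit at moderate signal loss, or poor fit quality; inactive = the rest, including signal rising instead of falling.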
assay: DNA intercalators displacing acridine orange, dose response, artefact control for KSHV LANA DNA-binding inhibitor project, biochemical, fluorescence polarization, cherry-picked samples, set 2 (AID 504727); details: AC50: Acridine orange-DNA displacement; series mostly up to 35 µM; activity change, negative = DNA displacement: at the top concentration;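 as to activity change, negative = DNA displacement: 0% = median of neutral control wells and -100% = mitoxantrone positive control wells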

Activity change, negative = DNA displacement, inactive:
C=CCN1C(=O)/C(=c2\sc3nc(=O)c(Cc4ccccc4Cl)nn3c2=O)c2ccccc21 7.68%
O=C(CN1CC[C@@]2(O)CCCC[C@H]2[C@@H]1c1ccc(F)cc1)NCc1ccco1 -2.12%
C/C(=N\Nc1nc2c(s1)CCCC2)c1ccc(Cl)cc1 5.41%
CN(Cc1cnc2nc(N)nc(N)c2n1)c1ccc(C(=O)NC(CCC(=O)O)C(=O)O)cc1 (stereo unspecified) 2.09%
Cc1ccc(S(=O)(=O)/N=C2/C=C(Sc3ncn[nH]3)C(=O)c3ccccc32)cc1 -0.37%
Cc1ccc(NS(=O)(=O)c2ccc(C(=O)NCCCN3CCCC3=O)cc2)cc1 2.52%
O=C(O)CN1C(=O)/C(=C\c2cc(Br)ccc2OCc2ccc([N+](=O)[O-])cc2)SC1=S 5.9%
C/C(=N\NC(=O)CCc1c(C)n[nH]c1C)c1ccc([N+](=O)[O-])cc1 5.29%
CCCc1cc(=O)oc2cc(C)cc(OCC(=O)O)c12 -6.33%
NC(=O)C1=NOC(CNc2ncc(C(F)(F)F)cc2Cl)C1 (stereo unspecified) 4.43%
O=C(OCC(=O)N1N=C(c2ccc(Cl)cc2)CC1c1ccco1)c1cccnc1 (stereo unspecified) 6.32%
O=c1nc(N2CCOCC2)ccn1-c1nc(-c2ccccc2)sc1-c1ccccc1 -4.48%

AC50, active:
C[n+]1c2cc(N)ccc2cc2ccc(N)cc21 1.66 µM and 2.31 µM
CC(Oc1ccccc1)c1nnc(N)s1 (stereo unspecified) 17.5 µM
Cc1nc(Cl)c2c(n1)NC1=C(O2)C(=O)CCC1 11.1 µM
CNc1c2cccc(C)c2nc2c(C(=O)NCCN(C)C)cccc12 6.16 µM

— PubChem BioAssay AID504727 (Broad Institute, 2011)
